Screening data: PubChem, National Center for Advancing Translational Sciences (NCATS)
Lassa entry inh: inhibitors of Lassa virus binding or cell entry; Potency, µM (top dose mostly 37.9 µM), for the others: top-dose activity change, negative = inhibition, usual class: inhibitors; Lassa virus pseudotype entry inhibition, cell reporter; AID 540256; hit rate 1.2% among 300,000; calls by dose curve; tested in HEK293 cells; note: potency is the fitted concentration of half-maximal effect; nearly all actives have a fitted effect of over 50% in size
Pf growth 48h: P. falciparum growth inhibition at 48 hours (one generation); P. falciparum luciferase growth in erythrocytes, 48 h; hit rate 5.9% among 310,000; Potency, µM (top dose mostly 28.7 µM), without a hit: at the highest dose activity change, negative = inhibition, hits mostly inhibitors; note: potency is the fitted concentration of half-maximal effect
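Compounds are pin-transferred into medium, infected erythrocytes (2% hematocrit, 0.1% parasitemia final) are added, and plates sit one parasite generation at 37 C in 5% CO2. Detection reagent is then added and luminescence measured.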
HCMV antiviral: blocks human cytomegalovirus replication. hit rate 4.5% among 410,000. HFF cells, HCMV-luciferase reporter, 72 h; stronger effect = lower value. activity change, negative = inhibition, % at 57.5 µM; in the data active = activity change below about -60%; inconclusive = no clear call, values can overlap the other calls; inactive = above about -39%
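Luciferase read-out from HCMV-luciferase-infected HFFs (MOI 1 PFU/cell) 72 h post infection at 37C; compounds added after 16 h cell attachment; activity normalized between buffer-only basal and Salinomycin (10uM) inhibitor controls.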
HCV inhibitor: HCV inhibition; AID 651820; Huh7.5.1 HCVcc-Cre infection, luciferase reporter, 44 h; hit rate 3.4% among 340,000; Potency, µM (doses to about 41.8 µM), inactives show at the top dose activity change, negative = inhibition, usual class: inhibitors; note: potency is the fitted concentration of half-maximal effect
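Seed cells (1,000/well) for 4 h; treat with compound and infect with HCVcc-Cre, moi about 0.5. Incubate 44 h, then detect luciferase activity.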
Pf growth 96h: inhibits malaria parasite growth, 96 h; hit rate 6.9% among 320,000; P. falciparum luciferase reporter growth, 96 h; Potency, µM (highest dose often 28.7 µM), for inactives: top-dose activity change, negative = inhibition, hits mostly inhibitors; note: potency is the fitted concentration of half-maximal effect
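Two parasite generations (96 h, 37 C, 5% CO2) of compound exposure in infected erythrocytes (0.05% parasitemia, 2% hematocrit). Luciferase-reporter P. falciparum; decreased luminescence indicates inhibited growth, aimed at apicoplast-acting delayed death.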
Marburg entry inh: blocks Marburg virus binding to or entry into cells. Marburg virus pseudotyped entry inhibition, cell reporter. Potency, µM (top dose mostly 37.8 µM), inactives show at the highest dose activity change, negative = inhibition, hits mostly inhibitors. hit rate 1.8% among 300,000. AID 540276; calls by dose curve; tested in HEK293 cells; note: potency is the fitted concentration of half-maximal effect
The depositor's hits bear a star; [ ] = remark or other dose. The list is not random: actives were taken first. Their share in the collection is about 14%. Unless noted, calls come from the whole dose curve; as a rule, active = well fitted inhibition curve with a large enough effect; inconclusive = small, poorly fitted or top-dose-only effect, or another doubt; inactive = no such curve, though single readings can be large or run the other way. % is set by controls: 0 for no effect and ±100 for the full control effect.

How did CCOc1ccc(CN2CCN(S(=O)(=O)c3ccc(Cl)cc3)CC2)cc1 do in these assays?
Lassa entry inh: inconclusive; HCMV antiviral: -15

Results for COc1cccc(-c2sc3ccc(OC)cc3c2C#CC(C)(C)O)c1 ?
Pf growth 48h: inconclusive; HCMV antiviral: 2; HCV inhibitor: 7.1µM*; Pf growth 96h: inconclusive

Results for COc1ccc(-c2c(-c3cc(OC)cc(OC)c3)n(C)c3ccc(-c4ccc(S(N)(=O)=O)cc4)cc23)cc1 ?
Pf growth 48h: 13µM*; HCMV antiviral: -16; HCV inhibitor: 10µM*; Pf growth 96h: inconclusive

How did CCOC(=O)C1=C(CC)Nc2ccccc2N=C1NC(=O)CCNC(C)=O do in these assays?
Lassa entry inh: 2.8µM*; Pf growth 48h: -8%; HCMV antiviral: -36; HCV inhibitor: 13%; Pf growth 96h: 19%; Marburg entry inh: 3%

How did O=C(Nc1ccc(Br)cc1)c1cccc(S(=O)(=O)Nc2ccccn2)c1 do in these assays?
Lassa entry inh: -25%; Pf growth 48h: 4%; HCMV antiviral: -19; HCV inhibitor: -19%; Pf growth 96h: 27%; Marburg entry inh: inconclusive

What do the screens show for `CN1CCN(CC(=O)Nc2c(C(=O)c3ccccc3)oc3ccccc23)CC1`?
Lassa entry inh: inconclusive; Pf growth 48h: inconclusive; HCMV antiviral: inconclusive; HCV inhibitor: 11µM*; Pf growth 96h: -68%; Marburg entry inh: inconclusive

What do the screens show for `CC1(C)SC2C(NC(=O)C3(N)CCCCC3)C(=O)N2C1C(=O)O` (stereo not drawn)?
Lassa entry inh: -6%[46.1 µM]; HCMV antiviral: -4; HCV inhibitor: 10%; Marburg entry inh: 2%[46.1 µM]

How did CCOC(=O)CC1(NC(=O)c2cc(COc3cccc(OC)c3)on2)CCCCC1 do in these assays?
Pf growth 48h: inconclusive; HCMV antiviral: -35; HCV inhibitor: 10µM*; Pf growth 96h: 8%

What do the screens show for `Cc1cccc(Nc2nc(N)nc(CSc3nccc(C)n3)n2)c1`?
Lassa entry inh: 0%; Pf growth 48h: -9%; HCMV antiviral: 33; HCV inhibitor: -3%; Pf growth 96h: inconclusive; Marburg entry inh: inconclusive

Results for CC(NS(=O)(=O)c1ccc(Br)cc1F)[C@H](O)c1ccccc1 (stereo partly drawn) ?
HCMV antiviral: -8

What do the screens show for `O=C(Nc1ccc(OC(F)(F)F)cc1)C1CCCN(C(=O)c2ccc(Cl)cc2)C1` (stereo not drawn)?
Pf growth 48h: inconclusive; HCMV antiviral: -39; HCV inhibitor: 7.9µM*; Pf growth 96h: inconclusive

What do the screens show for `C=C(Br)CO[C@@H]1C=C[C@@H](c2ccccc2)O[C@@H]1COC`?
Marburg entry inh: 9%[14.2 µM]

What do the screens show for `CCCCc1c(-c2cccc(Br)c2)ncn1CCc1ccccc1OC`?
HCMV antiviral: -101*

Results for Cc1cccc(N2N=C(C(=O)Nc3nc(C)cs3)CCC2=O)c1 ?
Pf growth 48h: -21%; HCMV antiviral: -21; HCV inhibitor: 13%; Pf growth 96h: -22%

Results for CC1(C(=O)NCc2ccccc2Br)CCN1Cc1c(F)cccc1F (stereo not drawn) ?
HCMV antiviral: -61*

What do the screens show for `NC(=O)[C@@H]1[C@@H]2C(=O)N(c3ccc(F)cc3)C(=O)[C@@H]2[C@H]2C=Cc3ccccc3N21`?
Lassa entry inh: 21%; Pf growth 48h: inconclusive; HCMV antiviral: 48; HCV inhibitor: -18%; Pf growth 96h: inconclusive; Marburg entry inh: inconclusive
